Source: PubChem BioAssay AID651744 (Broad Institute, 2012)
Hit rate of the full screen: of about 5,600 compounds, about 3,100 (55%) were called active. About 3% were inconclusive and are not listed. The set was probably picked from earlier hits. A selection follows. Values without a mark were called inactive.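 Rule for the calls: active = mean loss of cell viability signal at or above a set limit, and enough replicates individually reaching it; inconclusive = meets only the mean limit or only the replicate share; inactive = meets neither condition.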

Experiment: NIH/3T3 fibroblast cytotoxicity, confirmation, cytotoxicity control, cell-based, cherry-pick, single point, set 2 (AID 651744);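 note: 0% = median of neutral control wells and 100% = median of positive control wells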
Details: NIH/3T3 viability, CellTiter-Glo ATP luminescence, 90 h; at 24.9 µM; hits give high values
`COc1ccc(CCN(C)C(=O)C2CCCN(Cc3ccc(OC)c(OC)c3)C2)cc1OC` (centres undefined) gave an inhibition of 2.44%. For `CC(C)C#Cc1ccc2c(c1)O[C@H](CN(C)Cc1ccccc1)[C@H](C)CN([C@@H](C)CO)S2(=O)=O`, the inhibition was 106% (active). For `Cc1ccc(S(=O)(=O)N(C)C[C@@H]2Oc3ncc(-c4cc5ccccc5o4)cc3C(=O)N([C@H](C)CO)C[C@@H]2C)cc1`, the inhibition was 14.8%. With `O=S(=O)(Cc1ccccc1)N1CCCCN2[C@@H](CO)[C@@H](c3ccc(-c4ccc(F)cc4)cc3)[C@@H]2C1` the inhibition was 105% (active). Compound `O=C(Nc1ccc(Cl)cc1)N[C@@H]1CC[C@@H](CCNC(=O)c2ccccc2F)O[C@H]1CO` has an inhibition of 4.33%. Work on `C[C@H]1CN([C@@H](C)CO)C(=O)CCCn2cc(nn2)CO[C@H]1CN(C)C(=O)c1ccccc1` yielded an inhibition of 7.66%. Work on `COc1ccc(S(=O)(=O)N(C)C[C@H]2Oc3c(NC(=O)Nc4cccc5ccccc45)cccc3C(=O)N([C@@H](C)CO)C[C@H]2C)cc1` yielded an inhibition of 26.1%. For `N#C[C@@H]1[C@@H](c2ccc(/C=C/c3ccccc3)cc2)[C@@H](CO)N1C(=O)C1CC1`, the inhibition was 48.2% (active). For `C[C@H]1CN([C@@H](C)CO)C(=O)c2cc(C#CC3CCCCC3)cnc2O[C@H]1CN(C)S(=O)(=O)c1ccccc1`, the inhibition was 62.7% (active). With `Cc1cccc(-c2ccc([C@@H]3[C@@H](CO)N4CCCCN(S(=O)(=O)c5cccs5)C[C@H]34)cc2)c1` the inhibition was 95.2% (active). With `C[C@H](CO)N1C[C@H](C)[C@@H](CN(C)S(=O)(=O)c2ccccc2)Oc2ncc(C#Cc3ccccc3F)cc2C1=O` the inhibition was 69.9% (active). In the case of `Cc1cccc(-c2ccc([C@@H]3[C@H](CO)N4CCCCN(C(=O)c5ccc6c(c5)OCO6)C[C@@H]34)cc2)c1`, the inhibition is reported as 105% (active). Work on `COc1ccc(-c2ccc3c(c2)[C@@H]2[C@@H](CCN2C(=O)Cc2ccccn2)[C@H](CO)N3C)cc1` yielded an inhibition of 9.06%. `C[C@@H]1CCCCO[C@@H](CN(C)C(=O)Nc2ccc(F)cc2)[C@H](C)CN([C@H](C)CO)C(=O)c2cc(NC(=O)Nc3cccc4ccccc34)ccc2O1` gave an inhibition of -7.66%. Work on `Cc1noc(C)c1S(=O)(=O)Nc1ccc2c(c1)C(=O)N([C@@H](C)CO)C[C@@H](C)[C@H](CN(C)S(=O)(=O)c1ccc(Cl)cc1)OCCCC[C@H](C)O2` yielded an inhibition of -2.59%. With `COCC#Cc1ccc([C@@H]2[C@H](CO)N3CCCCN(C(=O)CN(C)C)C[C@@H]23)cc1` the inhibition was -6.74%. `O=C(CN1CCOCC1)N1CCCCN2[C@@H](CO)[C@H](c3ccc(-c4ccccc4)cc3)[C@@H]2C1` gave an inhibition of 6.88%. `N#C[C@@H]1[C@@H](c2ccccc2)[C@@H](CO)N1C(=O)Cc1ccccc1` gave an inhibition of 17%. For `CC(C)CC#Cc1cnc2c(c1)C(=O)N([C@@H](C)CO)C[C@@H](C)[C@H](CN(C)C(=O)Cc1ccncc1)O2`, the inhibition was 36.6% (active). Work on `CN(C)C(=O)c1ccc(-c2ccc3c(c2)[C@H]2[C@H](CCN2C(=O)c2ccc4c(c2)OCO4)[C@H](CO)N3)cc1` yielded an inhibition of -8.51%. `CNC[C@H]1OCCCC[C@H](C)Oc2ccc(NC(=O)Nc3c(C)noc3C)cc2C(=O)N([C@H](C)CO)C[C@H]1C` gave an inhibition of 11.5%. With `C[C@@H]1CN([C@H](C)CO)C(=O)c2cc(NS(=O)(=O)c3ccc(Cl)cc3)ccc2O[C@@H](C)CCCCO[C@H]1CN(C)Cc1ccccc1` the inhibition was 103% (active). For `OC[C@H]1[C@H](c2ccc(-c3cccc(F)c3)cc2)[C@@H]2CN(Cc3cncnc3)CCCCN12`, the inhibition was 31.7% (active). For `C[C@@H]1CN([C@@H](C)CO)C(=O)c2cc(NC(=O)C3CCCCC3)ccc2O[C@@H](C)CCCCO[C@H]1CN(C)Cc1ccncc1`, the inhibition was -15.9%. For `CC(C)CC#Cc1ccc2c(c1)O[C@H](CN(C)C(=O)C1CC1)[C@@H](C)CN([C@@H](C)CO)S2(=O)=O`, the inhibition was 34.8% (active). With `C[C@H](CO)N1C[C@H](C)[C@@H](CN(C)Cc2ccc(C(=O)Nc3ccccc3N)cc2)Oc2c(NC(=O)c3ccc(-c4nccs4)cc3)cccc2C1=O` the inhibition was 42% (active). For `O=S(=O)(c1ccc(F)cc1)N1CCCCN2[C@H](C1)[C@H](c1ccc(C3=CCCCC3)cc1)[C@@H]2CO`, the inhibition was 105% (active). In the case of `C[C@@H]1CN([C@H](C)CO)C(=O)c2cc(NC(=O)Nc3ccc(F)cc3)ccc2O[C@@H](C)CCCCO[C@H]1CN(C)Cc1ccc(Cl)c(Cl)c1`, the inhibition is reported as 81.1% (active). Work on `CN1C(=O)c2cc(NC(=O)Nc3ccccc3F)ccc2OC[C@H]2O[C@H](CC(=O)NCc3ccc(-c4ccccc4)cc3)CC[C@H]21` yielded an inhibition of 23%. Work on `C[C@@H]1CN([C@H](C)CO)C(=O)c2cc(NS(=O)(=O)c3cccs3)ccc2O[C@@H](C)CCCCO[C@@H]1CN(C)S(=O)(=O)c1ccc(Cl)cc1` yielded an inhibition of 2.36%. For `COc1cccc(S(=O)(=O)N2CCCCN3[C@H](CO)[C@H](c4ccc(C#CC5CC5)cc4)[C@H]3C2)c1`, the inhibition was 104% (active). Compound `C[C@@H]1CN([C@H](C)CO)C(=O)c2cc(-c3cncnc3)cnc2O[C@H]1CN(C)C(=O)Nc1ccc2c(c1)OCO2` has an inhibition of 2.69%. With `COc1ccccc1C#Cc1ccc([C@@H]2[C@H](CO)N3CCCCN(C(=O)C4CC4)C[C@@H]23)cc1` the inhibition was 100% (active). For `C[C@@H]1CCCCO[C@H](CN(C)S(=O)(=O)c2ccc(F)cc2)[C@H](C)CN([C@@H](C)CO)C(=O)c2cc(NS(=O)(=O)c3ccccc3)ccc2O1`, the inhibition was -19.2%. With `C[C@H](CO)N1C[C@H](C)[C@@H](CN(C)S(=O)(=O)c2ccc(F)cc2)Oc2cc(C3=CCCC3)ccc2S1(=O)=O` the inhibition was 45.4% (active). For `CC(C)CC#Cc1ccc2c(c1)O[C@H](CN(C)Cc1ccncc1)[C@H](C)CN([C@H](C)CO)S2(=O)=O`, the inhibition was 104% (active). `C[C@H]1CCCCO[C@@H](CN(C)C(=O)NC2CCCCC2)[C@@H](C)CN([C@@H](C)CO)C(=O)c2cc(NS(=O)(=O)c3ccc(Cl)cc3)ccc2O1` gave an inhibition of 15.4%. In the case of `C[C@H]1CN([C@@H](C)CO)C(=O)c2ccccc2-c2ccccc2CO[C@@H]1CN(C)S(=O)(=O)c1ccc(C(F)(F)F)cc1`, the inhibition is reported as 9.87%.
